Assay [1] is described as follows: E. coli DRC41 culture turbidity changes, primary screen, E. coli filamentation inducer project, strain DRC41, OD650, 48 h (AID 1152).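 Also: E. coli MC1000 strain DRC41 lacking acrAB efflux pump and sulA.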 The settings on record: E. coli DRC41 (acrAB sulA), higher = more signal, called active from +8 up or from −8 down.
Assay [2] can be described thus: small-molecule binders of probe aLefty1, primary screen, biochemical, small-molecule microarray, 635/667 nm fluorescence (AID 1153).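 Also: score merges spot fluorescence with signal-to-noise ratio from the scanned slide images.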 The settings on record: higher = more signal.
The nature of assay [3]: PSAC antagonists in infected red cells, primary screen, cell-based, P. falciparum Indochina, OD700, 1 h (AID 1154). The settings on record: P. falciparum Indochina infected RBC osmotic lysis, higher = more signal, called active from +8 up or from −8 down.
Assay [4] is described as follows: PSAC antagonists in infected red cells, primary screen, cell-based, P. falciparum Indochina, OD700, 2 h (AID 1155).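 Also: lysis reports solute entry through the parasite surface anion channel PSAC; channel blockers reduce lysis of infected cells.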 The following applies: P. falciparum Indochina infected erythrocytes, osmotic lysis OD700; higher = more signal, called active from +8 up or from −8 down.
Assay [5] can be described thus: osmotic lysis modulators in infected erythrocytes, primary screen, PSAC antagonist project, cell-based, P. falciparum Indochina, OD700, 3 h (AID 1156). The following applies: higher = more signal, called active from +8 up or from −8 down.
Assay [6] in a line: PSAC antagonists in infected red cells, primary screen, cell-based, P. falciparum Indochina, OD700, 18 h (AID 1157). The settings on record: P. falciparum Indochina infected erythrocytes, osmotic lysis OD700, 18 h; higher = more signal, called active from +8 up or from −8 down.
Assay [7] in a line: modulators of S6 phosphorylation in cells, primary screen, cell-based, A549, cytoblot, luminescence, serum-stimulated (AID 1158).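 Also: serum-stimulated A549 lung adenocarcinoma cells; signal is phosphorylated S6 detected by cytoblot immunostaining with HRP secondary.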 The settings on record: A549 phospho-S6 cytoblot, 5 h, higher = more signal.
Assay [8] concerns the target NADPH oxidase 2 (Homo sapiens) (UniProt P04839). Put plainly: NOX2-dependent H2O2 signal modulators, primary screen, NOX inhibitor project, cell-based, HEK293-NOX2, PMA-stimulated, Amplex Red fluorescence (AID 1159). Also: test concentration not given here. The following applies: 45 min, higher = more signal, called active from +8 up or from −8 down.
The target in assay [9] is NADPH oxidase 4 (Homo sapiens) (UniProt Q9NPH5). Put plainly: NOX4-dependent H2O2 signal modulators, primary screen, NOX inhibitor project, cell-based, HEK293-NOX4, tetracycline-induced, Amplex Red fluorescence (AID 1160). The following applies: 45 min, higher = more signal, called active from +8 up or from −8 down.
Assay [10] concerns the target NADPH oxidase 5 (Homo sapiens) (UniProt Q96PH1). As to the kind of experiment: NOX5-dependent H2O2 signal modulators, primary screen, NOX inhibitor project, cell-based, HEK293-NOX5, Amplex Red fluorescence (AID 1161). The settings on record: HEK293-NOX5, ionomycin, 45 min, higher = more signal.

Activity calls are given as the source filed them.

NADPH oxidase 2 (Homo sapiens), sequence (P04839 whole entry, looked up): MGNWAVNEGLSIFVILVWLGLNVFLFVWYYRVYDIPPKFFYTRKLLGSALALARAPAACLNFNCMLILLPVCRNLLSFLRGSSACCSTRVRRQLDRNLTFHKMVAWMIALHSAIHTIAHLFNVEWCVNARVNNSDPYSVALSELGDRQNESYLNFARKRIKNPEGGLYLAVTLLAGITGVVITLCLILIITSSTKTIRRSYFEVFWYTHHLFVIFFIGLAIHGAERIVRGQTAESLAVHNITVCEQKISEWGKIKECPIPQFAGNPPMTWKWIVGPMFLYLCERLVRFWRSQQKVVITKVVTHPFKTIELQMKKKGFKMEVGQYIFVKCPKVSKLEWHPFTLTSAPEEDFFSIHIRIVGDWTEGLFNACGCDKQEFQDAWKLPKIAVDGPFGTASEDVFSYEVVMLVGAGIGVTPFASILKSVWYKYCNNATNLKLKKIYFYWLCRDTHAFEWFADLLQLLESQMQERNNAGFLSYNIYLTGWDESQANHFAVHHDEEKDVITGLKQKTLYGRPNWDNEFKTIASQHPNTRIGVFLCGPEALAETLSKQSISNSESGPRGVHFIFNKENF
NADPH oxidase 4 (Homo sapiens), sequence (Q9NPH5 whole entry, looked up): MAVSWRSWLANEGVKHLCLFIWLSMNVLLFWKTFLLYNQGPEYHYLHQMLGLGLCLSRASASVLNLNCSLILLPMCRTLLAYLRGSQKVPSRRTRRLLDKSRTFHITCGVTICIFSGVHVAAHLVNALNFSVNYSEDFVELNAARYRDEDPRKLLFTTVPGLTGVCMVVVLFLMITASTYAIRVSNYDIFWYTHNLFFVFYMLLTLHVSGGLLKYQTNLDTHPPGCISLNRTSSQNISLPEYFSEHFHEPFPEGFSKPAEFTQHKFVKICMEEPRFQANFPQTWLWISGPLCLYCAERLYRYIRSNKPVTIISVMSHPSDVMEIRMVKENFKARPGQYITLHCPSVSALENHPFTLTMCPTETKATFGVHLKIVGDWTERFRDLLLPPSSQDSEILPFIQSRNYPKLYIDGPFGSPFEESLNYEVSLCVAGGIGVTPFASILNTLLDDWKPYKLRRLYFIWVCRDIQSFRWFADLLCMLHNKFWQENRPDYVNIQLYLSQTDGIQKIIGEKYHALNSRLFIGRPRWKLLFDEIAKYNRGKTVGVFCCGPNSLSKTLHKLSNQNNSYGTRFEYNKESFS
NADPH oxidase 5 (Homo sapiens), sequence (Q96PH1 whole entry, looked up): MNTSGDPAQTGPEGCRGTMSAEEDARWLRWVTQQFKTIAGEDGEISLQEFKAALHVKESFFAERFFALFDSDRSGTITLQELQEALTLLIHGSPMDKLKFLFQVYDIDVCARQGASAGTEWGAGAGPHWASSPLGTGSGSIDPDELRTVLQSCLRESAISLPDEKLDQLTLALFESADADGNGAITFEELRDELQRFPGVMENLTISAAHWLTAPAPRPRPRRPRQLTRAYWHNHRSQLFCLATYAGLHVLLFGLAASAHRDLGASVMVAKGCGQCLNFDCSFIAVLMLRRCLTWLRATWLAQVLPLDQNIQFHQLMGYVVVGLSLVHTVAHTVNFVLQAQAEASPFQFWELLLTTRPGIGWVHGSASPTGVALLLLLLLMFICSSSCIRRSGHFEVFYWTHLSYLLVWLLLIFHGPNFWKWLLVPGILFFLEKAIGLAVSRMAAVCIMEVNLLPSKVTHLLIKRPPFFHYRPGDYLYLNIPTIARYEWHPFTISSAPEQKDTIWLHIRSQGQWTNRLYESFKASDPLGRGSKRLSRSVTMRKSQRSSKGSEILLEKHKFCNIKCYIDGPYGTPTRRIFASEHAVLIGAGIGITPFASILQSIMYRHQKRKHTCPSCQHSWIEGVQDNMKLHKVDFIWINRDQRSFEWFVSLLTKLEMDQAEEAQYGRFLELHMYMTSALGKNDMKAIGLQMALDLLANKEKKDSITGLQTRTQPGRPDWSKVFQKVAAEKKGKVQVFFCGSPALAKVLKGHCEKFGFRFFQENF

As for `CO[C@H]1COC(=O)CC=C[C@@H](C)COC(=O)[C@@H](C)NC(=O)CC=C[C@@H]1C`, the z-score in assay [1] was -0.414 (inactive); in assay [3], -0.401 (inactive); in assay [4], -0.599 (inactive); in assay [5], -0.768 (inactive); in assay [6], -0.872 (inactive); in [7] it was 2.57. Also, the values for the z-score in assay [8], in assay [9] and in assay [10] were -0.206 (inactive), 0.534 (inactive) and 0.984, respectively. The compound further had a composite z-score in [2] of -0.276.

With `CO[C@H]1COC(=O)[C@@H](OCc2ccccc2)C=C[C@H](C)[C@@H](OC)COC(=O)[C@H](OCc2ccccc2)C=C[C@@H]1C`, the z-score in [1] was -0.282 (inactive); in assay [3], -0.0125 (inactive); in assay [4] it was -0.952 (inactive); in assay [5] it was -1.35 (inactive); in assay [6], -1.68 (inactive); in [7], 1.55. The z-score in assay [8] is -0.174 (inactive); in [9] it was 0.433 (inactive); in [10] it was 0.467. In [2], this compound had a composite z-score of -0.0966.

Turning to `COc1ccc([Si](C)(C)[C@H]2[C@H](CCO)O[C@@]3(C(=O)N(Cc4ccccc4)c4ccc(N5C(=O)c6cccc7cccc5c67)cc43)[C@@H]2C)cc1`, the z-score in assay [1] was 1.85 (inactive); in [3], 3.41 (inactive); in assay [4] it was 2.34 (inactive); in [5] it was 1.36 (inactive); in [6] it was 1.65 (inactive); in assay [7], 0.314. Further, the z-score was -1.35 (inactive) in assay [8], 0.163 (inactive) in [9] and 0.513 in [10]. In assay [2], the composite z-score was -0.105.

As to `CCOC(=O)C[C@H]1[C@H](OC(=O)c2cc3ccccc3oc2=O)[C@@H](NC(=O)C2CCCCC2)c2cc(OCCCO)ccc2N1C(=O)c1ccc2ccccc2n1`, the z-score in assay [1] is -0.836 (inactive); in assay [3] it was 4.81 (inactive); in assay [4], 0.491 (inactive); in [5], 0.499 (inactive); in assay [6] it was 0.549 (inactive); in assay [7], -0.725. In addition, the z-score is 2.44 (inactive) in assay [8], 1.52 (inactive) in [9] and 0.451 in [10]. The composite z-score in [2] was -0.0547.

In the case of `CO[C@H]1COC(=O)[C@H](CCSC)NC(=O)CC=C[C@@H](C)COC(=O)[C@@H](OCc2ccccc2)C=C[C@@H]1C`, the z-score in [1] is -0.332 (inactive); in assay [3], -0.349 (inactive); in assay [4] it was 0.238 (inactive); in assay [5], 0.04 (inactive); in assay [6], -0.236 (inactive); in assay [7], 0.182. Further, the z-score in [8] is 1.65 (inactive); in [9] it was -1.43 (inactive); in [10], 0.00807. In [2], this compound registered a composite z-score of -0.109.

With `CO[C@H]1COC(=O)[C@@H](C)COC(=O)[C@H](Cc2ccccc2)NC(=O)CC=C[C@H]1C`, the z-score in assay [1] was -0.507 (inactive); in assay [3], -0.318 (inactive); in assay [4], -1.31 (inactive); in assay [5], -0.116 (inactive); in assay [6] it was -2.15 (inactive); in [7], 0.627. The values for the z-score in assay [8], in [9] and in [10] were 0.714 (inactive), 0.791 (inactive) and 0.299, respectively. The same compound displayed a composite z-score in assay [2] of -0.363.

On to `COc1ccc(-c2ccccc2[C@@H]2N[C@H](C(=O)O)CC[C@H]2C)cc1`, for which the z-score in assay [1] was 0.522 (inactive); in [3], 0.908 (inactive); in assay [4], 0.443 (inactive); in assay [5], 1.42 (inactive); in [6] it was -0.0201 (inactive); in assay [7], 0.305. In addition, the z-score was 0.653 (inactive) in assay [8], -1.28 (inactive) in assay [9] and -0.431 in [10]. In [2], the composite z-score was -0.147.

On to `Cc1ccc(S[C@]2(C(=O)NCCCN(C)C)CC(=O)N(C3CCCCC3)[C@@H]2c2ccc(CO)cc2I)cc1`, for which the z-score is 1.16 (inactive) in [1]; 14 (active) in assay [3]; 1.35 (inactive) in assay [4]; 1.39 (inactive) in [5]; -1.07 (inactive) in assay [6]; 1.72 in assay [7]. The z-score in assay [8] was -4.81 (inactive); in assay [9], -1.42 (inactive); in [10], 0.549. In assay [2], this compound gave a composite z-score of 0.0919.

In the case of `COC(=O)[C@@]1(Cc2ccc(OC)cc2)[C@H]2c3cc(C(=O)N(C)C)n(Cc4ccc(C)c(F)c4F)c3C[C@H]2CN1C(=O)c1ccccc1`, the z-score in [1] is -1.37 (inactive); in assay [3], 1.76 (inactive); in assay [4], -0.0758 (inactive); in [5] it was 0.571 (inactive); in assay [6], 0.788 (inactive); in [7] it was 0.0141. Also, the figures for the z-score in [8], in assay [9] and in [10] were -0.795 (inactive), -0.522 (inactive) and 3.23, respectively. In assay [2], this compound showed a composite z-score of 0.187.

Turning to `CO[C@H]1COC(=O)CC=C[C@H](C)COC(=O)[C@@H](OCc2ccccc2)C=C[C@@H]1C`, the z-score in assay [1] was -0.168 (inactive); in [3], 0.733 (inactive); in [4], -1.13 (inactive); in assay [5], -0.858 (inactive); in assay [6], -2.2 (inactive); in [7] it was 1.27. For the same compound, the z-score in [8] was 0.837 (inactive); in assay [9] it was -0.234 (inactive); in [10], 0.164. This compound also displayed a composite z-score in assay [2] of -0.338.

Take `COCCOC(=O)N1C(=O)[C@@]2(c3cc(C#CCNC(N)=O)ccc31)[C@H](c1ccc(OCCO)cc1)N1[C@H](c3ccccc3)[C@H](c3ccccc3)OC(=O)[C@H]1[C@@H]2C(=O)N1CCCCCCC1`: the z-score in [1] was 1.92 (inactive); in assay [3] it was 1.96 (inactive); in [4], 0.568 (inactive); in [5] it was 0.465 (inactive); in [6], -0.737 (inactive); in assay [7], 1.01. Further, the z-score in assay [8] was 2.38 (inactive); in [9], 1.22 (inactive); in [10], 0.765. Besides, the composite z-score in [2] turned out to be 1.16.

For the origin of these results see PubChem BioAssay.
